Source: PubChem
Rows were chosen to be rich in hits. Some 3.5% of all compounds tested hit in one or more screens of this group.
TEAD-YAP block: TEAD-YAP interaction inhibition. HEK-TIYL cells, TEAD-Gal4/YAP UAS-luciferase luminescence. inhibition, % at 9.12 µM. actives 1.4% (n = 640,000). AID 1259422; in the data active means inhibition above about 32%;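 further: 0% = median of test compound wells and 100% = reference inhibitor wells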
GPR151 ag: activators of human GPR151; Q8TDV0; PathHunter beta-arrestin GPR151 cells, luminescence; activation, % at 11.2 µM; actives 1% (n = 650,000); AID 1508602; in the data active means activation above about 4.9%;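 further: 0% = median of compound wells and 100% = cells with positive control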
Target sequence (Q8TDV0 whole entry, looked up): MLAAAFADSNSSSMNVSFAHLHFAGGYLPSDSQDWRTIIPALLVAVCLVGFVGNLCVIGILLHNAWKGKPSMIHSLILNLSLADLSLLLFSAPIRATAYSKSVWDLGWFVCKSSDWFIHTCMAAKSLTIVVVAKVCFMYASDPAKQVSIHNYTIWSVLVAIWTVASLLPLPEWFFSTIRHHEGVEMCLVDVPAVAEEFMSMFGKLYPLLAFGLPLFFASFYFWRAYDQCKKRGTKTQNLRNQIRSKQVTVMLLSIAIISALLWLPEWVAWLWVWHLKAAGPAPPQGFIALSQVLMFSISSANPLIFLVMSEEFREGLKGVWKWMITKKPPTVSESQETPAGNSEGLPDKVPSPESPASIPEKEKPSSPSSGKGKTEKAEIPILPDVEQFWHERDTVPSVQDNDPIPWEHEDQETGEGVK
MITF primary: inhibitors of human MITF; AID 1259374; O75030; actives 0.91% (n = 650,000); AlphaScreen MITF homodimerization, bead proximity signal; inhibition, % at 2.6 µM; in the data active means inhibition above about 50%;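 further: 0% = vehicle wells with protein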
FBW7 activator: activators of human E3 ligase FBW7; Q969H0; AlphaScreen FBW7–phospho-cyclin E peptide binding, activator screen; normalized activity (activation), % at 26.1 µM; actives 0.13% (n = 650,000); AID 1259310; in the data active means normalized activity above about 1.9%;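 further: purified mutant Fbw7 with reduced substrate affinity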
MITF confirm: confirmation of human MITF inhibitors. inhibition, % at 2.6 µM. actives 16% (n = 4,700). shares compounds with MITF primary. AID 1259372. AlphaScreen MITF homodimerization, biotin/His-MITF beads;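 active means inhibition above a cutoff derived from the DMSO control wells, cut at about 28% in these data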;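 further: 0% = MITF dimer wells with DMSO only; inhibitors lower the bead chemiluminescence by keeping MITF from dimerizing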
AS interf DR: optically interferes with AlphaScreen signal in dose response; shares compounds with MITF primary; AlphaScreen optical interference counterscreen, cell-free; IC50, µM; actives 6% (n = 480); AID 1259373; call rule not given here
AlphaScreen intf2: optically interferes with AlphaScreen signal | actives 7.6% (n = 4,700) | shares compounds with MITF primary | AID 1259376 | inhibition, % at 2.6 µM | LysRS AlphaScreen counterscreen, signal interference, triplicate;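 active means inhibition above a cutoff derived from the DMSO control wells, cut at about 30% in these data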
Active calls of the source: *; . = no result shown.

SMILES | TEAD-YAP block | GPR151 ag | MITF primary | FBW7 activator | MITF confirm | AlphaScreen intf2 | others
O=C(CNCCC1=CCCCC1)Nc1ccccc1N1CCOCC1 | -0.3 | -0.8 | 76.8* | 0.4 | -14.5 | 0.6
CCOC(=O)C1=C(C)N=c2s/c(=C/c3ccco3)c(=O)n2C1c1ccc(OC(C)=O)c(OC)c1 (centres undefined) | 4.2 | 0.6 | 20.4 | 0.3 | . | .
Clc1ccc2c(c1)CC(c1nc(Nc3cncnc3)c3ccccc3n1)CO2 (centres undefined) | 1.6 | -0.2 | 50.6* | 0.3 | 55.4* | 2.9 | AS interf DR=>6.48
C=CCc1cc(C)ccc1OCCN1CCN(C)CC1 | -11.3 | -0.7 | 57.1* | 0.0 | 6.2 | 1.8
O=C(CNC(=O)C12CC3CC(CC(C3)C1)C2)N1CCOCC1 | -1.1 | -1.0 | 1.0 | -0.2 | . | .
FC(F)(F)c1ccccc1CN1CCN(Cc2cccnc2)CC1 | -1.1 | 0.9 | 83.1* | 0.1 | 9.7 | 22.0
Cc1ccc(S(=O)(=O)N2c3ccccc3CC2C)cc1 (centres undefined) | 3.9 | -0.7 | -10.5 | 0.1 | . | .
C/C(CC(=O)Nc1ccc(I)cc1)=N\NC(=O)c1cccc(O)c1 | 12.3 | 0.5 | -1.9 | -0.1 | . | .
CC(=O)Nc1ccc2nc(SCC(=O)N3CCN(c4ccccc4)CC3)sc2c1 | 14.2 | -1.1 | 9.8 | 0.9 | . | .
O=C(NNC(=O)c1cc(-c2ccco2)nc2ccccc12)NC1CCCCC1 | 3.0 | 4.8 | 86.6* | -0.7 | 90.7* | 1.6 | AS interf DR=>6.48
Cc1cccc(OCc2ccc(-c3nc(C#N)c(N4CC(C)OC(C)C4)o3)o2)c1 (centres undefined) | 4.3 | -1.2 | 1.0 | -0.3 | . | .
CCN1C(=O)C(CC(=O)Nc2cccc(C)c2)SC1=Nc1ccc(OC)cc1OC (centres undefined) | 29.6 | 0.8 | 54.9* | 0.0 | 1.6 | 1.1
COc1ccc(-c2nc3ccccc3c(=O)n2NC(=O)c2ccc(F)cc2Cl)cc1OC | -5.3 | -0.2 | 16.7 | 0.3 | . | .
COc1ccc(-c2nc(Nc3ccccc3)c3ncn(-c4ccsc4)c3n2)cn1 | 0.3 | -2.4 | 16.2 | 0.3 | . | .
O=C(Nc1nnc(CCS(=O)(=O)c2ccc3ccccc3c2)s1)c1ccccc1Cl | -11.7 | -0.8 | 10.7 | 0.1 | . | .
COc1ccc(-c2cn3c(NC(=O)C4CCC4)cnc3cn2)cc1 | 4.0 | 0.2 | 19.9 | -0.1 | . | .
CCOC(=O)C1CCN(C(=O)C2CCN(Cc3cccc(OC)c3)CC2)CC1 | 10.4 | 1.1 | 52.1* | -0.1 | 6.2 | 6.5
CN(C)CC(C)(C)CNCC(O)COCc1ccc2c(c1)OCO2 (centres undefined) | 1.8 | -0.5 | 57.0* | 0.1 | 8.6 | 12.8
CCC(C)c1ccc(C(C)NC(=O)CCC(=O)O)cc1 (centres undefined) | 11.4 | -1.4 | -15.1 | -0.1 | . | .
O=C(O)c1cc(N/N=C/c2ccc(N3CCOCC3)s2)ccc1Cl | -16.3 | -0.9 | 75.5* | -0.1 | 59.7* | 21.4 | AS interf DR=>7.09
Cc1cc(=O)nc2c3ccccc3n(CC(=O)NCC3CCCO3)n12 (centres undefined) | -3.6 | 1.1 | 2.2 | 0.0 | . | .
O=C(Cc1ccccn1)N1CCc2c([nH]c3ccccc23)C1c1ccccn1 (centres undefined) | 6.8 | 2.2 | -5.7 | 0.0 | . | .
CS(=O)(=O)N1CCN(C(=O)c2cccnc2)CC1 | 4.8 | 0.7 | 8.2 | 0.1 | . | .
N#Cc1ccc(OCC(=O)OCc2ccc(Br)cc2)cc1 | 0.8 | -0.4 | 12.9 | -0.2 | . | .
CSc1ccc(CN2CCN(Cc3cccnc3)CC2)cc1 | 3.0 | -0.3 | 85.8* | 0.5 | 16.2 | 16.7
SMILES | TEAD-YAP block | GPR151 ag | MITF primary | FBW7 activator | MITF confirm | AlphaScreen intf2 | others
Cc1ccc(-c2nc(-c3ccccc3)c(-c3ccccc3)[nH]2)cc1[N+](=O)[O-] | -6.0 | 0.9 | 10.2 | -0.1 | . | .
CC(=O)Nc1nc(-c2cc(Cl)ccc2Cl)cs1 | 6.3 | -0.7 | 3.9 | 0.1 | . | .
CCN1CCN(CCCOc2ccc(CCC(C)=O)cc2)CC1 | -0.9 | 2.2 | 56.3* | -0.1 | 13.1 | 16.4
Cc1csc(NC2OC(=O)c3ccccc32)n1 (centres undefined) | -6.1 | 0.4 | 16.5 | -0.1 | . | .
O=C(COC(=O)c1ccc([N+](=O)[O-])o1)Nc1ccc2c(c1)OC(F)(F)O2 | 14.0 | 0.5 | 82.2* | -0.1 | 7.7 | 12.8
CCCCN1COc2c(cc(Cl)c3cccnc23)C1 | 41.4* | 0.4 | 77.8* | -0.4 | 72.6* | 100.3*
Cc1cccc(C(=O)N2CCN(c3oc(-c4ccc(Cl)cc4)nc3C#N)CC2)c1 | 0.7 | 0.2 | 74.9* | -0.1 | 5.8 | -2.8
Cc1nc(N/N=C/c2c(O)ccc3ccccc23)cc(N2CCCCC2)n1 | 3.1 | 0.0 | 16.4 | -0.6 | . | .
CCCOC(=O)c1ccc2c(c1)C(=O)N(c1cc(Cl)ccc1Cl)C2=O | -9.6 | 0.1 | 5.1 | 0.0 | . | .
O=c1[nH]c(/C=C/c2ccco2)nc(O)c1[N+](=O)[O-] | 2.4 | 0.1 | 83.3* | -0.7 | 67.0* | -6.6 | AS interf DR=>6.48
